Data taken from PubChem BioAssay (NCATS).
“And” between values parts separate entries of the source, which are not always exact repeats. Equal entries are not always repeated. Records with an inconclusive call do not appear. Entries that show only a call come without a potency. Where a structure was tested more than once in an assay, its records may differ in their call. Values without a mark were called inactive. The source made the active and inactive calls. The call rests on the fitted dose curve; in most records, active means well fitted inhibition curve with a large enough effect; inconclusive means small, poorly fitted or top-dose-only effect; inactive means flat fitted curve, though single readings scatter.

Assays:
HB3 = assay: qHTS profiling for inhibitors of Plasmodium falciparum proliferation (AID 504749); settings: P. falciparum in erythrocytes, SYBR Green DNA, 72 h; series mostly up to 28.7 µM
Method in brief: (§1)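 Three-day growth assay of blood-stage parasites in erythrocytes (0.3% parasitemia, 2.5% hematocrit) at 37 C, 5% CO2, quantified by SYBR Green DNA staining after overnight detergent lysis.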

ICS = assay: as above; settings: P. falciparum in erythrocytes, SYBR Green DNA, 72 h; series mostly up to 28.7 µM
Method in brief: as §1

JCK = assay: as above; settings: P. falciparum in erythrocytes, SYBR Green DNA, 72 h; series mostly up to 28.7 µM
Method in brief: as §1

N140 = assay: as above; settings: P. falciparum in erythrocytes, SYBR Green DNA, 72 h; series mostly up to 28.7 µM
Method in brief: as §1

P93_24 = assay: as above; settings: P. falciparum in erythrocytes, SYBR Green DNA, 72 h; series mostly up to 28.7 µM
Method in brief: as §1

P94_40 = assay: as above; settings: P. falciparum in erythrocytes, SYBR Green DNA, 72 h; series mostly up to 28.7 µM
Method in brief: as §1

PAD = assay: as above; settings: P. falciparum in erythrocytes, SYBR Green DNA, 72 h; series mostly up to 28.7 µM
Method in brief: as §1

PC15 = assay: as above; settings: P. falciparum in erythrocytes, SYBR Green DNA, 72 h; series mostly up to 28.7 µM
Method in brief: as §1

PC26 = assay: as above; settings: P. falciparum in erythrocytes, SYBR Green DNA, 72 h; series mostly up to 28.7 µM
Method in brief: as §1

PC49 = assay: as above; settings: P. falciparum in erythrocytes, SYBR Green DNA, 72 h; series mostly up to 28.7 µM
Method in brief: as §1

SC27B = assay: as above; settings: P. falciparum in erythrocytes, SYBR Green DNA, 72 h; series mostly up to 28.7 µM
Method in brief: as §1

TAB109 = assay: as above; settings: P. falciparum in erythrocytes, SYBR Green DNA, 72 h; series mostly up to 28.7 µM
Method in brief: as §1

TAB113 = assay: as above; settings: P. falciparum in erythrocytes, SYBR Green DNA, 72 h; series mostly up to 28.7 µM
Method in brief: as §1

TAB165 = assay: as above; settings: P. falciparum in erythrocytes, SYBR Green DNA, 72 h; series mostly up to 28.7 µM
Method in brief: as §1

W2 = assay: as above; settings: P. falciparum in erythrocytes, SYBR Green DNA, 72 h; series mostly up to 28.7 µM
Method in brief: as §1

CRL-7250 = normal cell line; assay: Cytotoxic Profiling of Annotated Libraries Using Quantitative High-Throughput Screening (AID 1296008); settings: Five cell lines viability, CellTiter-Glo ATP luminescence, 48-72 h; max response: stronger effect = lower value
Method in brief: (§2)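 Cytotoxicity was measured as CellTiter-Glo ATP luminescence, read after 10 min at room temperature. Compound treatment of the cells lasted 48 or 72 hr at 37 degrees Celsius in a qHTS format.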

HEK293 = assay: as above; settings: Five cell lines viability, CellTiter-Glo ATP luminescence, 48-72 h; max response: stronger effect = lower value
Method in brief: as §2

HaCat = assay: as above; settings: Five cell lines viability, CellTiter-Glo ATP luminescence, 48-72 h; max response: stronger effect = lower value
Method in brief: as §2

NIH3T3 = assay: as above; settings: Five cell lines viability, CellTiter-Glo ATP luminescence, 48-72 h; max response: stronger effect = lower value
Method in brief: as §2

KB-3-1 = assay: as above; settings: Five cell lines viability, CellTiter-Glo ATP luminescence, 48-72 h; max response: stronger effect = lower value
Method in brief: as §2
Further: nearly all actives have a fitted effect of over 60% in size.
Potency means the concentration at half of the fitted maximal effect.

## CC(C)Cc1ccc(C(C)C(=O)O)cc1 (centres undefined)
HB3
  Potency: inactive
ICS
  Potency: inactive
JCK
  Potency: inactive
N140
  Potency: inactive
P93_24
  Potency: inactive
P94_40
  Potency: inactive
PAD
  Potency: inactive
PC15
  Potency: inactive
PC26
  Potency: inactive
PC49
  Potency: inactive
SC27B
  Potency: inactive
TAB109
  Potency: inactive
TAB113
  Potency: inactive
TAB165
  Potency: inactive
W2
  Potency: inactive
CRL-7250
  max response: -13.3% and 3.74%
HEK293
  max response: 1.58% and -3.42%
HaCat
  max response: -14.1%
  outcome: inactive
NIH3T3
  max response: 2.78%
  outcome: inactive

## O=C(CCCN1CCC(O)(c2ccc(Cl)cc2)CC1)c1ccc(F)cc1
CRL-7250
  max response: -7.49% and -12%
HEK293
  Potency: 18.8 µM (active)
HaCat
  max response: 2.18%
  outcome: inactive
NIH3T3
  Potency: 21.1 µM (active)
  outcome: inactive

## CN1C(C(=O)Nc2ccccn2)=C(O)c2ccccc2S1(=O)=O
HB3
  Potency: inactive
ICS
  Potency: inactive
JCK
  Potency: inactive
N140
  Potency: inactive
P93_24
  Potency: inactive
P94_40
  Potency: inactive
PAD
  Potency: inactive
PC15
  Potency: inactive
PC26
  Potency: inactive
PC49
  Potency: inactive
SC27B
  Potency: inactive
TAB109
  Potency: inactive
TAB113
  Potency: inactive
TAB165
  Potency: inactive
W2
  Potency: inactive
CRL-7250
  max response: -1.73% and 2.62%
HEK293
  max response: 3.98%
HaCat
  max response: 0.638% and -49.2%
KB-3-1
  max response: -1.54% and -11.4%
NIH3T3
  max response: 1.34%

## CN1C2CCC1CC(OC(=O)C(CO)c1ccccc1)C2 (centres undefined)
CRL-7250
  max response: -10.2%
HEK293
  max response: 0.412%
HaCat
  outcome: inactive
NIH3T3
  max response: -0.822%

## CC(C)NCC(O)COc1ccc(CCOCC2CC2)cc1 (centres undefined)
ICS
  Potency: 5.01 µM (active)
JCK
  Potency: inactive
PC49
  Potency: inactive
SC27B
  Potency: inactive
W2
  Potency: 15.1 µM (active)
CRL-7250
  max response: -5.76%
HEK293
  max response: -0.0868% and -3.99%
HaCat
  max response: 2.43%
  outcome: inactive
NIH3T3
  max response: 2.13% and -7.76%

## CN(C)CCOC(c1ccccc1)c1ccccc1
HB3
  Potency: inactive
JCK
  Potency: inactive
PAD
  Potency: inactive
PC49
  Potency: inactive
SC27B
  Potency: inactive
TAB113
  Potency: inactive
W2
  Potency: 0.953 µM (active)
CRL-7250
  max response: -3.47% and -12.2%
HEK293
  outcome: inactive
HaCat
  outcome: inactive
KB-3-1
  max response: 4.19% and -2.75%
  outcome: inactive
NIH3T3
  outcome: inactive

## CCOC(=O)Nc1ccc(NCc2ccc(F)cc2)nc1N
HB3
  Potency: 8.91 µM (active)
ICS
  Potency: 6.31 µM (active)
JCK
  Potency: 14.1 µM (active)
N140
  Potency: 10 µM (active)
PAD
  Potency: 10 µM (active)
PC26
  Potency: 19 µM (active)
SC27B
  Potency: 10 µM (active)
TAB109
  Potency: 10 µM (active)
TAB113
  Potency: 11.2 µM (active)
TAB165
  Potency: 10 µM (active)
W2
  Potency: 3.79 µM (active)
CRL-7250
  max response: -7.5% and -7.01%
HEK293
  max response: -4.26%
HaCat
  max response: -2.04% and -3.24%
KB-3-1
  max response: -2.17% and -13.9% and -5.9%
NIH3T3
  max response: 4.91%
  outcome: inactive

## O=c1c(-c2ccc(O)cc2)coc2cc(O)cc(O)c12
HB3
  Potency: inactive
ICS
  Potency: inactive
JCK
  Potency: inactive
N140
  Potency: inactive
P93_24
  Potency: inactive
P94_40
  Potency: inactive
PAD
  Potency: inactive
PC15
  Potency: inactive
PC49
  Potency: inactive
SC27B
  Potency: inactive
TAB109
  Potency: inactive
TAB113
  Potency: inactive
TAB165
  Potency: inactive
CRL-7250
  max response: 4.48%
HEK293
  max response: -3.7%
HaCat
  max response: 0.82%
  outcome: inactive
NIH3T3
  max response: -9.8% and -21.1%

## Cc1ccccc1N1C(=O)c2cc(S(N)(=O)=O)c(Cl)cc2NC1C (centres undefined)
CRL-7250
  max response: -4.5%
HEK293
  outcome: inactive
HaCat
  max response: 0.851%
  outcome: inactive
KB-3-1
  max response: 2.47% and -15% and -2.37%
NIH3T3
  max response: 4.24%
  outcome: inactive

## CCN1CCCC1CNC(=O)c1cc(S(=O)(=O)CC)c(N)cc1OC (centres undefined)
CRL-7250
  outcome: inactive
HEK293
  max response: -9.52% and 2.43%
HaCat
  max response: -3.32%
  outcome: inactive
KB-3-1
  max response: 8.59%
NIH3T3
  max response: 4.99%
  outcome: inactive

## NS(=O)(=O)c1cc2c(cc1Cl)NCNS2(=O)=O
HB3
  Potency: inactive
ICS
  Potency: inactive
JCK
  Potency: inactive
N140
  Potency: inactive
P93_24
  Potency: inactive
P94_40
  Potency: inactive
PAD
  Potency: inactive
PC15
  Potency: inactive
PC26
  Potency: inactive
PC49
  Potency: inactive
SC27B
  Potency: inactive
TAB109
  Potency: inactive
TAB113
  Potency: inactive
TAB165
  Potency: inactive
W2
  Potency: inactive
CRL-7250
  outcome: inactive
HEK293
  outcome: inactive
HaCat
  max response: 0.753%
  outcome: inactive
KB-3-1
  max response: 23% and 9.86%
NIH3T3
  max response: -2.86% and -1.17%

## CC(CCc1ccc(O)cc1)NCCc1ccc(O)c(O)c1 (centres undefined)
HB3
  Potency: inactive
ICS
  Potency: inactive
JCK
  Potency: inactive
N140
  Potency: inactive
P93_24
  Potency: inactive
P94_40
  Potency: inactive
PAD
  Potency: inactive
PC26
  Potency: inactive
PC49
  Potency: inactive
SC27B
  Potency: inactive
TAB109
  Potency: inactive
TAB113
  Potency: inactive
TAB165
  Potency: inactive
CRL-7250
  Potency: 23.7 µM (active)
HEK293
  max response: -19%
HaCat
  max response: 0.349%
  outcome: inactive
NIH3T3
  max response: -1.03% and 1.16%

## Nc1ccn([C@H]2CC[C@@H](CO)O2)c(=O)n1
CRL-7250
  max response: -6.37% and 1.28%
HEK293
  outcome: inactive
HaCat
  max response: -8.68%
  outcome: inactive
KB-3-1
  max response: -19.7%
  outcome: inactive
NIH3T3
  max response: -7.7% and 2.02%
